# In the library only some 19% were active in any assay of this set; here they are far more common.
# HT1080 IDH1KD tx = HT-1080 IDH1 knockdown cell toxicity (counter line); HT-1080 IDH1 knockdown viability, ATP luminescence, 48 h; Potency, µM (titrated, usually from 46.1 µM), for inactives: top-dose activity, negative = toxicity, usual class: cytotoxic; 360,000 tested, 2% active;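 further: potency means the concentration at half of the fitted maximal effect; 0% = DMSO wells and -100% = cell-free medium wells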
#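 Viability of IDH1-knockdown HT-1080 fibrosarcoma cells was assessed by CellTiter-Glo after 48 h at 37 °C with titrated compound; concentration-effect curves were classified by fit quality and response size.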
# HT1080-NT tox = kills 2HG-producing HT-1080-NT fibrosarcoma cells; HT-1080-NT fibrosarcoma viability, CellTiter-Glo ATP luminescence, 48 h; Potency, µM (doses to about 46.1 µM), for inactives: at the top dose activity, negative = less viability, actives largely listed as cytotoxic; 360,000 tested, 1.6% active; AID 686970;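 further: NT is the 2HG producing partner of a matched IDH1 knockdown line; potency means the concentration at half of the fitted maximal effect; 0% = DMSO-treated cells and -100% = media-only wells without cells; nearly all actives have a fitted effect of over 55% in size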
#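 Viability by CellTiter-Glo luminescence after 48 h compound exposure at 37C of HT-1080-NT cells (750/well, RPMI, 5% FBS). % activity scaled between DMSO wells and medium-only wells, then curve-fitted and categorized by curve class.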
# IL1B secr inh = blocks inflammasome-driven IL-1 beta release; AID 743279; THP-1 LPS/ATP IL-1B secretion, AlphaLISA, 16 h; hits give low values; 360,000 tested, 4.7% active; activity change, % at 57.5 µM; in the data active means activity change below about -50%; inconclusive means mostly about -30% to -49%
#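 Secreted IL-1B measured by AlphaLISA bead assay after 16 h compound exposure of THP-1 cells; compounds (final up to 57.5 uM) added 1 h before LPS (250 ng/mL) and ATP (1.25 mM) stimulation; lower signal means less secretion.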
# DT40 TDP1 CPT = growth inhibition of DT40 Tdp1-/-;hTDP1 cells with camptothecin (screen for TDP1 inhibitors); 420,000 tested, 12% active; chicken DT40 Tdp1-/-;hTDP1 cells + 20 nM CPT, ATP luminescence, 48 h; AID 686979; Potency, µM (series often up to 46.2 µM), for the others: top-dose activity change, negative = growth inhibition, actives largely listed as inhibitors; further: potency means the concentration at half of the fitted maximal effect; nearly all actives have a fitted effect of over 55% in size
#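 Chicken DT40 Tdp1-/- cells complemented with human TDP1, 400 cells/well, exposed to compounds plus 20 nM camptothecin for at least 48 h at 37 C; viability read as ATP content by CellTiter-Glo luminescence.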
# DT40 TDP1 no CPT = qHTS for Inhibitors of human tyrosyl-DNA phosphodiesterase 1 (TDP1): qHTS in cells in absence of CPT. Potency, µM (titrated, usually from 46.2 µM), without a hit: at the highest dose activity change, negative = growth inhibition, usual class: inhibitors. 420,000 tested, 15% active. DT40 Tdp1-/- hTDP1 cells, no CPT, ATP luminescence, 48 h; further: potency means the concentration at half of the fitted maximal effect; nearly all actives have a fitted effect of over 55% in size
#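 Camptothecin absent (DMSO only). Human TDP1-complemented DT40 knockout cells, 400 cells/well, 37 °C for minimum 48 hr; ATP measured via CellTiter-Glo, 30 min dark incubation, luminescence.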
# * marks the source's active call; other numbers are inactive results; ? = inconclusive; . = no result given; [ ] = another dose, or the depositor's remark. Unless noted, the call rests on the fitted dose curve; in most records, active means well fitted curve in the direction sought with a large enough effect; inconclusive means small, poorly fitted or top-dose-only effect, or another doubt; inactive means no such curve, though single readings can be large; an effect the other way counts as inactive or inconclusive. Unless noted, on the % scale 0 is the no-effect control and ±100 the full control effect.
SMILES,HT1080 IDH1KD tx,HT1080-NT tox,IL1B secr inh,DT40 TDP1 CPT,DT40 TDP1 no CPT
NC(c1csc(Nc2ccc(C(=O)NCCO)cc2)n1)C1CCCCC1 (centres undefined),-13%,-14%,0,10µM*,6.5µM*
O=C(/C=C/c1ccccc1O)c1ccco1,?,?,-14,18µM*,21µM*
Cc1ccnc2nc(C(=O)OC(C)C(=O)NCc3ccccc3)nn12 (centres undefined),8%,18%,13,8%,1%
COc1ccc(CCNC(=O)CSc2nnnn2C)cc1OC,0%,1%,-9,-20%,-24%
O=C(c1ccc2c(=O)n(-c3ccccc3)c(=O)[nH]c2c1)N1CCCCC1,7%,0%,-13,?,?
CN1CCN(C(=O)CSc2nc(-c3cccs3)cc(-c3cccs3)c2C#N)CC1,-14%,-21%,-28,?,18µM*
CC(C)(C)C(=O)c1c(N)[nH]c(C(=O)c2ccccc2)c1-c1ccc(Cl)cc1Cl,1%,10%,-5,?,?
O=C1CC(c2cccs2)c2ccc3ccccc3c2N1 (centres undefined),?,?,52,?,-22%
COC(=O)c1ccc2nc(-c3cccc(Br)c3)c(Cc3cccc(F)c3)n2c1,16%,18%,36,?,?
Cn1c(N)c(C(=O)COC(=O)c2ccccc2C(=O)c2ccc(Cl)c([N+](=O)[O-])c2)c(=O)n(C)c1=O,?,?,-99*,?,18µM*
CNc1cc(-c2cccc(N(C)C)c2)ncn1,1%,10%,-3,-2%,-18%
Cc1nnsc1C(=O)NC1CCCc2c1cnn2-c1ccccc1F (centres undefined),-11%,?,4,10µM*,18µM*
CC(C)(C)c1ccccc1OCCCCCn1ccnc1,?,?,-98*,?,?
Cc1csc(=O)n1CCC(=O)OCC(=O)c1c(N)n(CC(C)C)c(=O)n(C)c1=O,-13%,-8%,17,18µM*,15µM*
C[C@]12c3[nH]c4ccccc4c3CCN1C(=O)C(CC(=O)NCC13CC4CC(CC(C4)C1)C3)C[C@@H]2C(=O)N1CCCCC1 (some centres undefined),?,?,-64*,21µM*,26µM*
Cc1ccc(S(=O)(=O)Nc2cc(C)c(O)c(Sc3n[nH]c(C)n3)c2)cc1,?,?,-3,18µM*,?
CCCCN(CC(=O)NCc1ccc(F)cc1)C(=O)c1ccco1,-2%,6%,8,-17%,-5%
C=CCn1cnc2c(oc3ccccc32)c1=O,12%,10%,8,3%,-2%
COc1ccc(C(=O)C[C@@H]2OC[C@H](Cc3ccccc3)N2S(=O)(=O)c2ccc(C)cc2)cc1OC,3%,6%,-5,?,?
Cc1ccc([C@H]2C(C#N)=C(N)Oc3cc(C)oc(=O)c32)o1,-8%,?,-106*,16µM*,23µM*
CCOC(=O)c1[nH]c(C)c(C(=O)NCc2ccc(Cl)cc2)c1C,-25%,?,35,?,-17%
COc1cc(N)c(NC(=O)/C=C/c2nc3cc(OC)c(OC)cc3[nH]2)cc1OC,.,.,.,-26%,-5%
CC(C)CC(N)c1csc(Nc2ccc(C(F)(F)F)cn2)n1 (centres undefined),?,18µM*,-54*,12µM*,6.5µM*
O=C(NC1CCCCC1)NC1CCCCC1,.,.,.,-21%,-13%

# Screens from PubChem.
